VDR inhibitor: Inhibitors of the vitamin D receptor (VDR): qHTS | Vitamin D3 receptor (Homo sapiens), P11473 | VDR-SRC2-3 peptide fluorescence polarization, 2 h | Potency, µM, inactives show max response, negative = inhibition, hits mostly inhibitors | actives 0.93% (n = 400,000) | AID 504847, 2011; also: % is scaled to controls: 0 for no effect and ±100 for the full control effect
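Signal is fluorescence polarization, reporting how far test compounds block the interaction of VDR with the SRC2-3 coregulator peptide after a 2 h room-temperature incubation.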
IDH1 R132H inh: qHTS for Inhibitors of mutant isocitrate dehydrogenase 1 (IDH1): qHTS; Isocitrate dehydrogenase [NADP] cytoplasmic (Homo sapiens), O75874; AID 602179, 2012; actives 0.093% (n = 390,000); IDH1-R132H enzyme, NADPH consumption, diaphorase/resazurin fluorescence; Potency, µM (series often up to 76.6 µM), without a hit: top-dose activity change, negative = inhibition, actives largely listed as inhibitors; also: % is scaled to controls: 0 for no effect and ±100 for the full control effect; nearly all actives have a fitted effect of over 65% in size
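IDH1-R132H (0.5 ug/mL) preincubated 30 min with compound, then NADPH (0.016 mM) and alpha-KG (2 mM) added; 80 min at RT, pH 7.5. Remaining NADPH coupled via diaphorase/resazurin to fluorescence (540/590 nm); concentration-response curves normalized to no-enzyme control.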
rTrxR1 inhibitor: qHTS Assay for Inhibitors of Mammalian Selenoprotein Thioredoxin Reductase 1 (TrxR1): qHTS | AID 588453, 2011 | recombinant rTrxR1, NADPH fluorescence consumption, selenite substrate | actives 1% (n = 390,000) | Potency, µM (titrated, usually from 114 µM), for the others: top-dose activity change, negative = inhibition, most hits filed as inhibitors; also: % is scaled to controls: 0 for no effect and ±100 for the full control effect; nearly all actives have a fitted effect of over 65% in size
Target sequence (O89049 whole entry, looked up): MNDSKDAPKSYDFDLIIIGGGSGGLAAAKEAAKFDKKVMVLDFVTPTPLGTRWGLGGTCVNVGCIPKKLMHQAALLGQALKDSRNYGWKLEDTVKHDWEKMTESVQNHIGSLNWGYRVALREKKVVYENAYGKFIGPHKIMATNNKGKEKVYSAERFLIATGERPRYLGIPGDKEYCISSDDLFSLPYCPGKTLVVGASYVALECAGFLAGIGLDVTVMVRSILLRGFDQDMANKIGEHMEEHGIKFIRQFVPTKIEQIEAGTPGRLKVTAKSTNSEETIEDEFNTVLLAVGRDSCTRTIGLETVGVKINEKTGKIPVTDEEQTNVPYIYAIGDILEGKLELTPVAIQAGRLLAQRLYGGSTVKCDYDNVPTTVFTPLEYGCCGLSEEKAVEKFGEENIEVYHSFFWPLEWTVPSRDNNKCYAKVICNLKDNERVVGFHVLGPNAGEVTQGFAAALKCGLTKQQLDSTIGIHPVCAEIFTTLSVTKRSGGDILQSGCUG
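Rat TrxR1 (90 nM in the dispensed reagent) was pre-reduced with 400 uM NADPH for 5 min at room temperature, then incubated with compound for 15 min. After 400 uM selenite was added, NADPH fluorescence (Ex 340/Em 450 nm) was followed for 8 min.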
Sfp inh: qHTS Assay for Inhibitors of Bacillus subtilis Sfp phosphopantetheinyl transferase (PPTase); 4'-phosphopantetheinyl transferase ffp (Bacillus subtilis), Q9F4F7; Biochemical Sfp PPTase activity, qHTS; Potency, µM, inactives show largest response in the series, negative = inhibition, actives largely listed as inhibitors; actives 3.5% (n = 310,000); AID 1490, 2009;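 also: the enzyme is Sfp with the accession as filed and its product quenches rhodamine fluorescence; 0% = enzyme reaction without inhibitor and -100% = no enzyme wells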
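With Hepes-Na pH 7.6 buffer containing 10 mM MgCl2, Sfp (15 nM) modified BHQ-2-YbbR (12.5 uM) using rhodamine-CoA (5 uM). Two reads 30 minutes apart at 525/598 nm yielded each well's rate.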
PLK1 PBD inh: qHTS for Inhibitors of PLK1-PDB (polo-like kinase 1 - polo-box domain): Primary Screen | Serine/threonine-protein kinase PLK1 (Homo sapiens), P53350 | Plk1 PBD binding of FITC phosphopeptide, fluorescence polarization | Potency, µM, for inactives: max response, negative = inhibition, actives largely listed as inhibitors | actives 2.8% (n = 360,000); also: series mostly up to about 57 µM; % is scaled to controls: 0 for no effect and ±100 for the full control effect; nearly all actives have a fitted effect of over 65% in size
TrxR1 substrate: qHTS Assay for Substrates of Mammalian Selenoprotein Thioredoxin Reductase 1 (TrxR1): qHTS; purified TrxR1 substrate turnover, NADPH consumption readout; Potency, µM (doses to about 114 µM), for inactives: top-dose activity change, negative = substrate turnover; actives 0.01% (n = 390,000); also: % is scaled to controls: 0 for no effect and ±100 for the full control effect; nearly all actives have a fitted effect of over 50% in size
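Rat TrxR1, dispensed at 90 nM, was prereduced with 400 uM NADPH (final) for 5 min at ~22 deg C, then incubated with compound 15 min before 400 uM selenite. A first-read NADPH fluorescence drop versus no-compound background flagged substrates.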
VDR inh confirm: qHTS for Inhibitors of the vitamin D receptor (VDR): Hit Validation in Primary Screen; Potency, µM, actives largely listed as inhibitors; actives 89% (n = 840); shares compounds with VDR inhibitor; VDR-coactivator inhibition assay, qHTS confirmation
VDR FP fluor: qHTS for Inhibitors of the vitamin D receptor (VDR): Hit Validation using a Fluorescein Assay | Potency, µM (titrated, usually from 57.1 µM), inactives show at the top dose activity change, negative = inhibition, most hits filed as inhibitors | VDR-coactivator binding, fluorescein fluorescence polarization | shares compounds with VDR inhibitor | AID 602200, 2012 | actives 48% (n = 840)
VDR bla reporter: qHTS for Inhibitors of the vitamin D receptor (VDR): Hit Validation using a Beta-Lactamase Assay; Potency, µM (doses to about 46.1 µM), for inactives: at the top dose activity change, negative = inhibition, most hits filed as inhibitors; shares compounds with VDR inhibitor; actives 23% (n = 840); AID 602202, 2012; VDR beta-lactamase reporter cells, FRET ratio; cells co-treated with VDR agonist LG190178; also: % is scaled to controls: 0 for no effect and ±100 for the full control effect
VDR cytotox: qHTS for Inhibitors of the vitamin D receptor (VDR): Hit Validation using a Cytotoxicity Assay. actives 18% (n = 840). cytotoxicity counter-screen, cell viability, qHTS. Potency, µM (series often up to 48.3 µM), for inactives: at the top dose activity change, negative = cytotoxicity, most hits filed as cytotoxic. AID 602204, 2012. shares compounds with VDR inhibitor;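 also: plate controls were DMSO for no effect and high-concentration cycloheximide for full effect; nearly all actives have a fitted effect of over 75% in size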
TbPYK confirm: qHTS of Trypanosoma Brucei Inhibitors: Confirmatory Assay for Cherry-picked Compounds. actives 67% (n = 890). recombinant TbPYK, Kinase-Glo ATP luminescence. Potency, µM (doses to about 76.9 µM), for the others: at the highest dose activity change, negative = inhibition, actives largely listed as inhibitors. shares compounds with PLK1 PBD inh; also: % is scaled to controls: 0 for no effect and ±100 for the full control effect; nearly all actives have a fitted effect of over 70% in size
TbPYK ADP-Glo: qHTS of Trypanosoma Brucei Inhibitors: Orthogonal Assay for Cherry-picked Compounds. Potency, µM (series often up to 76.9 µM), inactives show at the top dose activity change, negative = inhibition, actives largely listed as inhibitors. shares compounds with PLK1 PBD inh. actives 62% (n = 890). recombinant TbPYK, ADP-Glo luminescence, 60 min; also: % is scaled to controls: 0 for no effect and ±100 for the full control effect; nearly all actives have a fitted effect of over 75% in size
Numbers without * were called inactive; ? = inconclusive; nt = no result given; [ ] = dose if it differs, or a comment. Shown are actives, neighbours in structure and some others; about 5.2% of the full set was active somewhere. Calls follow the shape of the dose curve; as a rule, active = well fitted curve in the direction sought with a large enough effect; inconclusive = small, poorly fitted or top-dose-only effect, or another doubt; inactive = no such curve, though single readings can be large; an effect the other way counts as inactive or inconclusive. Potency is read from the fitted curve at half-maximal effect.

SMILES	VDR inhibitor	IDH1 R132H inh	rTrxR1 inhibitor	Sfp inh	PLK1 PBD inh	TrxR1 substrate	VDR inh confirm	VDR FP fluor	VDR bla reporter	VDR cytotox	TbPYK confirm	TbPYK ADP-Glo
CCCCCCOc1ccc(CC(=O)O)cc1	nt	nt	1%	nt	nt	-1%	nt	nt	nt	nt	nt	nt
COc1cc(OC)c(OC)cc1/C=C1/Cc2ccccc2C1=O	-5%	0%	1%	11%	-8%	-1%	nt	nt	nt	nt	nt	nt
O=C(CNC(=O)c1cccs1)N/N=C/c1ccco1	-22%	7%	1%	-37%	-2%	-3%	nt	nt	nt	nt	nt	nt
CC(C)(C)c1cc(C(c2cccnc2)N2CCN(CCO)CC2)cc(C(C)(C)C)c1O (stereo not drawn)	25µM*	-22%	?	20µM*	1.9µM*	5%	3.8*	4µM*	16µM*	?	0.32µM*	2.8µM*
CCOC(=O)C1C(=O)CC(C)(O)C(C(=O)OCC)C1c1ccccc1 (stereo not drawn)	-6%	3%	7%[57.1 µM]	13%	3%	4%[57.1 µM]	nt	nt	nt	nt	nt	nt
CCOC(=O)c1ccc(NC(=O)CCc2ccc(CC)o2)cc1	?	6%	?	-10%	1%	8%	nt	nt	nt	nt	nt	nt
Nc1ccc2c(c1)C(=O)C(=O)c1ccccc1-2	20µM*	11%	6.3µM*	13%	1.5µM*	4µM*	6.7*	?	4.1µM*	2.9µM*	14µM*	?
O=C1CCC(C(=O)Nc2cccc(S(=O)(=O)Nc3ccccc3F)c2)=NN1	25µM*	3%	5%[2.29 µM]	nt	2.4µM*	8%[57.1 µM]	?	?	25%	14%	6.3µM*	6.3µM*
COc1cccc(-c2nnn(CC(=O)N(CC(C)C)C3CCS(=O)(=O)C3)n2)c1 (stereo not drawn)	1%	11%	13%	nt	-2%	2%	nt	nt	nt	nt	nt	nt
Cc1ccc(S(=O)(=O)N2CCC(=O)N([C@H](COCc3ccc(Cl)cc3)C(C)C)CC2)cc1	nt	nt	nt	nt	-4%	nt	nt	nt	nt	nt	nt	nt
CCc1sc(C(C2C(=O)CC(C)(C)CC2=O)C2C(=O)CC(C)(C)CC2=O)cc1[N+](=O)[O-]	13µM*	1%	1.8µM*	11µM*	1.7µM*	-2%[57.1 µM]	3.4*	?	?	-13%	16µM*	32µM*
O=C(/C=C1\C(=O)Nc2ccccc21)/C=C1\C(=O)Nc2ccccc21	56µM*	-8%	1µM*	1.4µM*	8.4µM*	1%	12*	?	?	?	18µM*	18µM*
CCCn1nc(C(=O)Nc2nc(-c3ccccn3)cs2)c2ccccc2c1=O	-17%	-10%	-3%	nt	-5%	-5%	nt	nt	nt	nt	nt	nt
CCOC(=O)c1c(N)sc(N)c1C(=O)OCC	8.9µM*	-12%	-11%	?	3.4µM*	-3%	4.7*	8.9µM*	1%	9%	32µM*	14µM*
CCCCOc1ccc(C2c3c(oc4ccccc4c3=O)C(=O)N2c2nc(C)c(C(=O)OCC)s2)cc1OC (stereo not drawn)	-10%	-2%	13%	nt	nt	2%	nt	nt	nt	nt	nt	nt
O=C(CSc1nnc(-c2ccco2)n1CC1CCCO1)N1CCCCC1 (stereo not drawn)	-13%	-3%	-23%	2%	-3%	9%	nt	nt	nt	nt	nt	nt
NC(=O)c1c(N)sc2c1CCCCC2	79µM*	10%	-22%	22µM*	?	-1%	18*	14µM*	-1%	-8%	?	?
CN1CCN(C(=O)c2sc(=S)n(-c3ccccc3)c2N)CC1	45µM*	5%	-20%	-94%	1.5µM*	-8%	11*	?	-5%	-5%	0.63µM*	0.89µM*
CCOc1ccc(C(=O)C(CN2CCOCC2)c2ccccc2)cc1 (stereo not drawn)	?	5%	9%	2%	0%	2%	nt	nt	nt	nt	nt	nt
COc1ccc2[nH]c3c4c(ccc3c2c1)C(=O)C=CC4=O	?	-12%	50µM*	6.3µM*	?	-2%	7.1*	5µM*	6.5µM*	?	5µM*	?
CC1=CC(=O)C(C(C)C)=CC1=NC(=O)c1ccc(C)cc1	25µM*	12%	?	10µM*	2.7µM*	-15%	3.8*	?	?	?	7.9µM*	7.9µM*
CC1=C(C)CS(=O)N(S(=O)(=O)c2ccc(Cl)cc2)C1 (stereo not drawn)	2.8µM*	?	10%[57.1 µM]	3.5µM*	1.3µM*	-1%[57.1 µM]	1.2*	?	-2%	16µM*	16µM*	28µM*
